A selection: hits, their analogues and other compounds. The true share with any hit is near 4.2%.
D1 agonist: human D1 receptor agonism; P21728; HEK293 T-REx D1 cells, calcium flux, agonist mode; activation, % at 2 µM; 360,000 compounds, 1% hits; AID 504660; in the data active = activation above about 30%; also: 0% is about no effect
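Inducible HEK293 T-REx D1 cells, force-coupled to calcium signalling, were plated at 4000 cells/well with tetracycline and held overnight at 30 C. After no-wash calcium dye loading, compound-evoked calcium rise over 180 s flagged agonists.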
TRPV1 potentiator: potentiators of human vanilloid receptor 1 (TRPV1) | 320,000 compounds, 0.02% hits | potentiation, % at 8.33 µM | TRPV1-expressing cells, Fluo-8 calcium influx, capsaicin EC20 potentiation; in the data active = potentiation above about 80%; inconclusive = between about 30% and that limit; also: 0% is about no effect
Target sequence (Q8NER1 whole entry, looked up): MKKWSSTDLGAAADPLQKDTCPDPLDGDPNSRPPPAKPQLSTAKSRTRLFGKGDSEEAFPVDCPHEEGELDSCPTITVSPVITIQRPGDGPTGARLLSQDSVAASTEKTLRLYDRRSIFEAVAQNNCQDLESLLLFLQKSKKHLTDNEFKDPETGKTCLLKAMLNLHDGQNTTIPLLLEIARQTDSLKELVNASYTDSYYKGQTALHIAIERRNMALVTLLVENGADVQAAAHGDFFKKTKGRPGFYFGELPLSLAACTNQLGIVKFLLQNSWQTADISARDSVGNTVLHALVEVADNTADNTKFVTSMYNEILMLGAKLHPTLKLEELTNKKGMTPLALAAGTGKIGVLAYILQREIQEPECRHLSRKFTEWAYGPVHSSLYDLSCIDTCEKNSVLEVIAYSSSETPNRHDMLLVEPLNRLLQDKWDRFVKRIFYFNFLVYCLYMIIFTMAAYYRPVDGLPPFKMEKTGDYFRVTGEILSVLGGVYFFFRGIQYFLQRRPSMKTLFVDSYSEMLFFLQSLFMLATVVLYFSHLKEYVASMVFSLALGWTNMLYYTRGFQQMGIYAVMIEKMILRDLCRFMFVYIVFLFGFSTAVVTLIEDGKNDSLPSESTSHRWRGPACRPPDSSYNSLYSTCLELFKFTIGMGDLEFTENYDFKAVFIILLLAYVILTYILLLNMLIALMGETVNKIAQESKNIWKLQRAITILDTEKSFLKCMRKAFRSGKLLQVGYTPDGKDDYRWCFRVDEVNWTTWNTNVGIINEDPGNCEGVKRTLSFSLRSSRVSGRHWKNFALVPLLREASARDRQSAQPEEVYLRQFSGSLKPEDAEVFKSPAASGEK
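Fluo-8 calcium influx in TRPV1-expressing cells, kinetic read (ex 480/em 520 nm). Compound added and read 3 min for agonist activity, followed by capsaicin at EC20 final and 2 min further read for enhancement.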
D1 antag: antagonists of human D1 dopamine receptor. activity change, negative = inhibition, % at 10 µM. 360,000 compounds, 3.2% hits. HEK293 TREx D1 cells, calcium flux, dopamine EC80; active compounds read low; in the data active = activity change below about -30%; also: % is scaled to controls: 0 for no effect and ±100 for the full control effect
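Kinetic fluorescence of a calcium dye serves as the read-out. D1-expressing Hek293 Trex cells, induced overnight at 30 C, are exposed to compound for 180 s before an EC80 dopamine addition, then read 180 s further.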
D1 PAM: potentiators of human D1 dopamine receptor; HEK293 TREx D1 cells, calcium flux, dopamine EC20 potentiation; potentiation, % at 10 µM; 360,000 compounds, 0.036% hits; in the data active = potentiation above about 30%; also: 0% is about no effect
TRPV1 agonist: human TRPV1 agonism; Q8NER1; TRPV1-expressing cells, Fluo-8 calcium influx, agonist mode; activation, % at 8.33 µM; 320,000 compounds, 0.19% hits; AID 540275; in the data active = activation above about 80%; inconclusive = between about 30% and that limit; also: 0% is about no effect
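TRPV1-expressing cells were cultured overnight at 35.5C and loaded with Fluo-8 calcium dye for 40 to 90 min at room temperature. After a 10 s baseline, compound was added and calcium influx was read kinetically for 3 min (ex 480/em 520 nm).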
An asterisk follows results filed as active; ? = inconclusive; nt = not tested or not shown; ! = a repeat was not active.

SMILES	D1 agonist	TRPV1 potentiator	D1 antag	D1 PAM	TRPV1 agonist
CC(=O)NS(=O)(=O)c1cccnc1Nc1cccc(Cl)c1C	1	6	-33*	-2	2
CN1CCc2sc(NC(=O)Cc3ccccc3)c(C(=O)Nc3ccc(Cl)cc3)c2C1	23	nt	-53*	-6	nt
CCOC(=O)C1(CCc2ccccc2)CCN(Cc2cc(OC)c(OC)cc2OC)CC1	4	-13	-37*	2	1
Cc1ccc(S(=O)(=O)N2CCOCC2)cc1C(=O)Nc1ccccc1C(=O)O	-1	nt	-3	0	nt
Cc1c(Cl)cccc1NC(=O)CSc1nc(=O)n(Cc2ccncc2)c2c1CCC2	3	nt	nt	3	nt
CCOC(=O)N1CCN(C(=O)c2ccc3c(c2)N(Cc2ccccc2)CCS3)CC1	4	-3	-34*	-4	19
CC(Oc1ccc(C#N)cc1)C(=O)c1ccc(F)c(F)c1 (stereo not given)	12	-8	-35*	-5	9
CCOC(=O)c1cc2c(=O)n3ccccc3nc2n(C(C)C)c1=NC(=O)C(C)(C)Oc1ccc(Cl)cc1	-1	nt	-40*	-1	nt
O=C(COc1ccc2ccccc2c1)NNC(=O)Cc1ccccc1	5	-23	-8	-7	26
CC1NC(=O)c2ccccc2-n2c1nc1cc(F)ccc1c2=O (stereo not given)	-2	-3	2	-1	0
COc1ccccc1NC(=O)c1sc2nc(C)c(C(=O)Nc3ccc(C)cc3C)c(-c3cccs3)c2c1N	26	nt	-8	-3	nt
Cc1ccccc1CS(=O)(=O)c1nnc([C@H](Cc2ccccc2)NC(=O)OC(C)(C)C)o1	20	18	-38*	-11	-10
Cc1cccc(NC(=O)c2cc(S(=O)(=O)N3CCc4ccccc43)cn2C)c1	8	-3	5	-2	1
COC(=O)Cn1c(=O)c2cccn2c2cccnc21	5	nt	6	-2	nt
Cc1ccc(C)c(NC(=O)CSc2nc3c([nH]c4ccccc43)c(=O)n2-c2ccc(F)cc2)c1	1	nt	-15	-6	nt
CC1CCN(C(C(=O)Nc2ccc3c(c2)OCO3)c2ccccc2)CC1 (stereo not given)	2	nt	-42*	-9	nt
COc1ccc(Cl)cc1C(=O)NNC(=S)NC(=O)c1cc(-c2ccc(Cl)cc2)nc2ccccc12	10	-2	-9	4	6
Cn1c(=O)c2c(ncn2CC(O)CNc2ccc(Cl)cc2)n(C)c1=O (stereo not given)	2	-1	-37*	-6	-2
CCOC(=O)N1CCC(NC(=O)CCCC(=O)O)CC1	3	-2	-33*	-4	-2
COc1ccc(CCNC(=S)NC(=O)c2ccccc2)cc1C	6	7	-33*	-7	29
Cc1nn(-c2ccccc2)c2c1cc1c(=O)[nH]c(=O)nc-1n2-c1cccc(C(F)(F)F)c1	1	nt	34	1	nt
CC(=O)c1sc(N/N=C\c2ccccc2O)nc1C	17	3	-10	-2	3
CC(C)CC1=NN2C(=N)/C(=C\c3coc4ccccc4c3=O)C(=O)N=C2S1	61*	-11	1	-4	8
Cn1c(=O)c2nc(SCC(=O)Nc3ccc(Cl)c(Cl)c3)n(C)c2n(C)c1=O	-3	nt	nt	0	nt
COc1ccc2c(c1)O[C@H](c1ccc3c(c1)OCO3)[C@@H](OC(=O)N[C@H]1CCCc3ccccc31)C2=O	-2	1	-57*	-10	2
SMILES	D1 agonist	TRPV1 potentiator	D1 antag	D1 PAM	TRPV1 agonist
COc1ccc(/C=C2\SC(=O)NC2=S)cc1OC	32*	0	2	5	5
CC(=O)c1cc(NC(=O)c2ccc(Cl)cc2)c(=O)oc1/C=C/N(C)C	108*	-16	-18	2	?
COc1ccc(-n2c(SCC(=O)Nc3cc(C)cc(C)c3)nc3c(oc4ccccc43)c2=O)cc1	5	nt	1	-6	nt
COc1cc(N2CCCC2)c(OC)cc1/C=C(/C#N)c1ccc(Br)cc1	39*	5	-15	-4	1
COc1ccc(OC)c(CCNC(=O)c2c(C)oc3ncn(CC(C)C)c(=O)c23)c1	2	nt	-12	-3	nt
CCCCN(C)CCCNC(=O)c1cn(CC)c2ccc(S(=O)(=O)N3CCOCC3)cc2c1=O	4	2	-32*	3	4
CN(Cc1nc2ccccc2c(=O)[nH]1)C(=O)c1ccccc1OCc1ccc(Cl)cc1	1	-8	-32*	-1	7
COc1cccc2sc(N(CCCN(C)C)C(=O)c3sc4ccccc4c3Cl)nc12	4	-7	-73*	-11	3
O=C(c1ccc(CS(=O)(=O)c2c(Cl)cccc2Cl)o1)N1CCN(c2ccccc2)CC1	6	nt	-13	-3	nt
c1ccc(C2CNCCc3ccccc32)cc1 (stereo not given)	15	-6	-42*	-19	2
CCCCCOc1ccccc1CN1C(=O)C(=O)c2cc(C)ccc21	4	nt	8	-3	nt
O=C(CCCSc1ccc(Cl)cc1)Nc1cc(S(=O)(=O)N2CCOCC2)ccc1O	4	-10	-45*	-5	?
O=C(Cn1cc(SCc2c(F)cccc2Cl)c2ccccc21)N1CCCCCC1	8	nt	0	-3	nt
CCc1c(C)nc(SCC(=O)Nc2nc(-c3ccc(OC)cc3)cs2)[nH]c1=O	9	7	-33*	-2	2
Brc1ccc(CN2CCN(Cc3c[nH]c4ccccc34)CC2)cc1	15	6	14	-7	-3
COC(=O)c1ccc(NC(=O)CCS(=O)(=O)c2ccc(Br)s2)cc1	1	-4	-52*!	0	12
CCOC(=O)C1CCCN(c2c(N3CCC(N4CCCCC4)CC3)c(=O)c2=O)C1 (stereo not given)	2	-3	-33*	nt	0
COc1ccc2c(c1)[nH]c1c(=O)n(CCN3CCOCC3)cnc12	0	3	1	-3	1
COc1ccccc1CNC(=O)c1cn(C)c2ccc(S(=O)(=O)N3CCC(C)CC3)cc2c1=O	0	nt	1	6	nt
COc1cccc(Cn2c(CNC(=O)Cc3cccc(C)c3)nc3cccnc32)c1	0	nt	8	2	nt
O=c1c2ccccc2nc(N2CCN(c3cccc(Cl)c3)CC2)n1-c1ccccc1	3	nt	12	0	nt
CCCCNc1c(-c2ccc(OC)c(SC3CCCCC3)c2)nc2cc(C)ccn12	0	6	-3	4	88*
COc1ccc(C2CC(=O)c3cc(-c4nc(-c5ccc(C)cc5)cs4)c(=O)[nH]c3C2)cc1 (stereo not given)	6	nt	-10	-1	nt
COc1cc2c(C(=O)N3CCN(c4ccc(C)cc4)C(C)C3)cn(CC(C)C)c(=O)c2cc1OC (stereo not given)	0	nt	0	0	nt
CCOC(=O)C1C(=O)CC(C)(O)C(C(=O)OCC)C1c1ccc(F)cc1 (stereo not given)	0	-2	1	-3	5
NS(=O)(=O)c1ccc(NC(=O)c2cccc3ccccc23)cc1	0	-5	-36*	-7	20
CCCOP(=O)(OCCC)C(Nc1ccc(C(C)C)cc1)c1ccc([N+](=O)[O-])cc1 (stereo not given)	7	-6	-33*	-8	?
Cc1noc(C)c1COc1ccccc1C(=O)N(C)Cc1ccc(C(C)(C)C)cc1	13	-18	-36*	-11	25
